FMDV antiviral: High Throughput Screening for Foot and Mouth Disease Virus Antivirals; FMDV antiviral cell-based qHTS; Potency, µM (doses to about 57.9 µM), for the others: at the highest dose activity change, negative = inhibition, usual class: inhibitors; actives 1.2% (n = 410,000); AID 1159524, 2015; calls by dose curve; tested in HEK293T cells; note: read-out not given here; potency is the fitted concentration of half-maximal effect; nearly all actives have a fitted effect of over 45% in size
Vaccinia Venus: qHTS for Stage-Specific Inhibitors of Vaccinia Orthopoxvirus: Venus Reporter Primary qHTS; Vaccinia virus Venus reporter expression, fluorescence; Potency, µM (highest dose often 36.5 µM), for inactives: top-dose activity change, negative = inhibition, most hits filed as inhibitors; actives 0.46% (n = 330,000); calls by dose curve; tested in A549 cells; note: potency is the fitted concentration of half-maximal effect; nearly all actives have a fitted effect of over 30% in size
Giardia FBPA inh-1: qHTS Assay for Inhibitors of Fructose-1,6-bisphosphate Aldolase from Giardia Lamblia | actives 0.71% (n = 290,000) | Potency, µM (titrated, usually from 59.6 µM), for inactives: at the top dose activity, negative = inhibition, usual class: inhibitors | AID 2451, 2010 | purified Giardia FBPA; note: potency is the fitted concentration of half-maximal effect; nearly all actives have a fitted effect of over 55% in size
Target sequence (A8B2U2 whole entry, looked up): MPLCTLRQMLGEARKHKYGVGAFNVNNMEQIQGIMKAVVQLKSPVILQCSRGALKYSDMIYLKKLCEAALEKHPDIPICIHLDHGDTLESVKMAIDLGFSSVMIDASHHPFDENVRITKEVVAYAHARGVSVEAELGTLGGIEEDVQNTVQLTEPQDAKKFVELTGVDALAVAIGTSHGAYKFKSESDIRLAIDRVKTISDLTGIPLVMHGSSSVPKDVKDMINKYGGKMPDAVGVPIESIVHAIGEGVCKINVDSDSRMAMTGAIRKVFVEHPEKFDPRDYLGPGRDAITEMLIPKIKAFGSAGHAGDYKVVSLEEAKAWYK
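40 nM FBPA preincubated 10 min at RT with compound (up to 57.5 uM final), then substrate plus GAPDH/TPI/NAD/arsenate coupling and diaphorase/resazurin added. Fluorescence read after 20 min at RT, 525/598 nm.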
HCV inhibitor: qHTS Assay for Inhibitors of Hepatitis C Virus (HCV); Huh7.5.1 HCVcc-Cre infection, luciferase reporter, 44 h; Potency, µM (highest dose often 41.8 µM), inactives show at the highest dose activity change, negative = inhibition, usual class: inhibitors; actives 3.4% (n = 340,000); note: potency is the fitted concentration of half-maximal effect
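1,000 cells/well; 4 h culture; + compound; + HCVcc-Cre (~0.5 moi); 44 h; luciferase substrate, RT 15 min; read 15 sec.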
HCMV inh: qHTS Assay for inhibitors of the human cytomegalovirus (HCMV). AID 1259415, 2018. HFF cells, HCMV-luciferase reporter, 72 h; active compounds read low. activity change, negative = inhibition, % at 57.5 µM. actives 4.5% (n = 410,000); in the data active = activity change below about -60%; inconclusive = no clear call, values can overlap the other calls; inactive = above about -39%
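Screen run at 2 compound doses on HFFs infected with reporter HCMV, MOI 1 PFU/cell. Luciferase activity from cell lysates at 72 h post infection gave inhibition relative to buffer-only and Salinomycin wells.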
VACV mCherry inh: qHTS for Stage-Specific Inhibitors of Vaccinia Orthopoxvirus: mCherry Reporter Primary qHTS | Vaccinia virus mCherry reporter infection, fluorescence | Potency, µM (highest dose often 36.5 µM), without a hit: top-dose activity change, negative = inhibition, hits mostly inhibitors | actives 0.63% (n = 310,000) | AID 720579, 2013; calls by dose curve; tested in A549 cells; note: potency is the fitted concentration of half-maximal effect; nearly all actives have a fitted effect of over 35% in size
Giardia growth: qHTS Assay for Inhibitors of Fructose-1,6-bisphosphate Aldolase from Giardia Lamblia: Giardia lamblia growth inhibition; shares compounds with Giardia FBPA inh-1; Giardia lamblia trophozoite growth inhibition; Potency, µM (highest dose often 57.5 µM), for the others: at the highest dose activity change, negative = inhibition, most hits filed as inhibitors; actives 5% (n = 1,500);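 note: potency is the fitted concentration of half-maximal effect; trophozoites exposed to compound for 48 h at 37 °C; nearly all actives have a fitted effect of over 70% in size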
Mammalian tox: qHTS Assay for Inhibitors of Fructose-1,6-bisphosphate Aldolase from Giardia Lamblia: Mammalian cellular toxicity; shares compounds with Giardia FBPA inh-1; mammalian cell viability counter-screen, qHTS; Potency, µM (titrated, usually from 57.5 µM), for inactives: top-dose viability change, negative = toxicity, usual class: inhibitors; actives 4% (n = 1,500); AID 2786, 2010;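 note: Chinese hamster ovary cells used as mammalian cytotoxicity surrogate; viability measured as cellular ATP by luminescence; potency is the fitted concentration of half-maximal effect; compound exposure lasted 48 h before reading; nearly all actives have a fitted effect of over 60% in size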
Giardia FBPA inh-2: qHTS Assay for Inhibitors of Fructose-1,6-bisphosphate Aldolase from Giardia Lamblia: Primary screen confirmation; purified Giardia aldolase enzyme activity, qHTS; shares compounds with Giardia FBPA inh-1; AID 2787, 2010; Potency, µM (titrated, usually from 57.5 µM), without a hit: top-dose activity change, negative = inhibition, most hits filed as inhibitors; actives 5% (n = 1,500); note: potency is the fitted concentration of half-maximal effect; nearly all actives have a fitted effect of over 45% in size
Rabbit FBPA inh: qHTS Assay for Inhibitors of Fructose-1,6-bisphosphate Aldolase from Giardia Lamblia: Rabbit FBPA Selectivity | Rabbit muscle FBPA enzyme inhibition, selectivity counter-screen | shares compounds with Giardia FBPA inh-1 | AID 2794, 2010 | actives 4% (n = 1,500) | Potency, µM (titrated, usually from 57.5 µM), for the others: top-dose activity, negative = inhibition, hits mostly inhibitors; note: potency is the fitted concentration of half-maximal effect; nearly all actives have a fitted effect of over 60% in size
GAPDH counter: qHTS Assay for Inhibitors of Fructose-1,6-bisphosphate Aldolase from Giardia Lamblia: Coupling assay counterscreen confirmation | actives 6% (n = 1,500) | Potency, µM (highest dose often 57.5 µM), for the others: at the top dose activity change, negative = inhibition, usual class: inhibitors | shares compounds with Giardia FBPA inh-1 | GAPDH coupling enzyme counterscreen, biochemical, qHTS; note: potency is the fitted concentration of half-maximal effect; nearly all actives have a fitted effect of over 55% in size
The depositor's hits bear a star; i = inactive; u = inconclusive; x = no result shown; [ ] = remark or other dose. Hits are enriched below; roughly 7.5% of the tested compounds scored in any of these assays. Unless noted, calls come from the whole dose curve; as a rule, active = well fitted curve in the direction sought with a large enough effect; inconclusive = small, poorly fitted or top-dose-only effect, or another doubt; inactive = no such curve, though single readings can be large; an effect the other way counts as inactive or inconclusive. % is set by controls: 0 for no effect and ±100 for the full control effect.

SMILES	FMDV antiviral	Vaccinia Venus	Giardia FBPA inh-1	HCV inhibitor	HCMV inh	VACV mCherry inh	Giardia growth	Mammalian tox	Giardia FBPA inh-2	Rabbit FBPA inh	GAPDH counter
COc1ccc(S(=O)(=O)N2CCCC(C(=O)Nc3ccc(OC)c(OC)c3)C2)cc1 (centres undefined)	u	-25%	-7%	u	14	-11%	x	x	x	x	x
O=S(=O)(NNc1nccc(C(F)(F)F)n1)c1cccc(Cl)c1Cl	-5%	x	16µM*	8%	10	x	23%	-2%	u	u	u
CNc1ncnc2ccc(-c3cccc(OC)c3)cc12	-28%	x	0%	x	x	x	x	x	x	x	x
C/C(=N\NC(=O)c1cccnc1)c1cccc([N+](=O)[O-])c1	-2%	x	-6%	25%	-6	x	x	x	x	x	x
NS(=O)(=O)c1ccc(NC(=S)NCc2ccc(Cl)cc2)cc1	-21%	u	16µM*	8%	0	x	-8%[10.4 µM]	-9%	-6%	2%	9%
Cc1[nH]n(-c2ccccc2)c(=S)c1C=Nc1ccc([N+](=O)[O-])cc1	-22%	-6%	4.5µM*	-5%	-7	i	-1%[38.3 µM]	-8%	-23%	35µM*	u
COc1ccc(OC)c(C2CC(=O)N3CN(c4cccc(Cl)c4)CSC3=C2C#N)c1 (centres undefined)	0%	-10%	3.5µM*	10%	28	i	21%	5%	-17%	-24%	-19%
COCCCn1c(=O)c2sccc2n2c(CCCC(=O)Nc3ccc(F)c(F)c3)nnc12	-17%	-4%	x	x	-8	-1%	x	x	x	x	x
CCOC(=O)[C@]12Cc3cc(OC)ccc3[C@H]1N(Cc1ccccc1)C(=O)c1ccccc12	0%	u	x	u	-13	u	x	x	x	x	x
CCOC(=O)c1sc2nc(CSc3ccccc3)nc(N3CCCN(C)CC3)c2c1C	-19%	u	20µM*	-78%	u	u	-18%	-17%	4%	-1%	6%
CN1CCc2c(sc(N)c2C(=O)c2ccc(Cl)cc2)C1	-1%	-11%	-26%	-7%	-18	-13%	x	x	x	x	x
Cc1csc(NC(=O)c2ccc(S(=O)(=O)N3CCCC3)cc2)n1	16%	x	-3%	-1%	-1	x	x	x	x	x	x
CCOC(=O)c1cc(OC(=O)c2ccc(OC)c(OC)c2)n(-c2ccccc2)n1	0%	2%	x	x	30	3%	x	x	x	x	x
C/C(=N/Nc1nc(C)c(C)s1)c1cccc([N+](=O)[O-])c1	47%	x	32µM*	u	6	x	4%[10.4 µM]	-11%	-4%	6%	-11%
COc1cc(OC)cc(C(=O)NC(=S)Nc2nnn(C)n2)c1	-9%	-8%	3.5µM*	22%	-5	-15%	-18%[38.3 µM]	-5%	3%	9%	10%

Assay outcomes deposited in PubChem by National Center for Advancing Translational Sciences (NCATS).
